The whole screen tested about 13,000 compounds, of which about 3,200 (25%) showed an effect of 50% or more. The list shows a part of the results.
System: P. falciparum stage V gametocytes
Parameters: BacTiter-Glo ATP luminescence viability of purified stage V gametocytes in 384-well plates, per cent inhibition versus DMSO
Settings: 48 h, 5 µM; inhibitor

Row | Structure (SMILES) | % Inhibition
1 | O=C(Nc1ccc(Cl)cc1)N(CC1CC2CCC(C1)N2Cc1ccc(C(F)(F)F)cc1)c1ccc(N2CCOCC2)c(F)c1 (stereo not drawn) [TCMDC-135859] | 42.25%
2 | COc1ccc(C2C(C(=O)OC3CCCC3)=C(C)NC3=C2C(=O)CCC3)cc1Br (centres unmarked) [TCMDC-124211] | -24.26%
3 | COc1ccc(Oc2ccccc2CNCC2CCN(CC3CCCCC3)CC2)cc1 [TCMDC-141413] | 81.97%
4 | CN1CCN(c2cc(-c3cccnc3)nc(-c3ccncc3)n2)CC1 [TCMDC-125593] | 52.46%
5 | Cc1ccc(CN(Cc2ccc(C(=O)N(C)C)cc2)Cc2ccc3c(c2)OCCO3)cc1C [TCMDC-136617] | 24.15%
6 | CC(C)Sc1nc2c(c(=O)n1CCc1ccccc1)C1(CCCC1)Cc1ccccc1-2 [TCMDC-123891] | -12.92%
7 | CCCCOC(=O)c1ccc(NC(=O)Nc2ccc(Cn3ncc(N4CCCNCC4)c(Cl)c3=O)cc2)cc1 [TCMDC-133323] | -2.086%
8 | CS(=O)(=O)Nc1cccc(-c2cnc3[nH]cc(-c4cc(N)cc(C(=O)O)c4)c3c2)c1 [TCMDC-136220] | 11.92%
9 | O=C(/C=C/c1ccc(Cl)c(Cl)c1)N1CCC(CCN2CCC(c3c[nH]c4ccccc34)CC2)CC1 [TCMDC-139620] | 8.374%
10 | CC(C)C1=NCc2ccc([N+](=O)[O-])cc2C(=O)N1 [TCMDC-131785] | -3.925%
11 | Cn1c(NC(=O)C2CCC(CNC(=O)c3ccc(O)c(-c4cccc([N+](=O)[O-])c4)c3)CC2)nc2ccccc21 (centres unmarked) [TCMDC-140883] | 1.197%
12 | Fc1ccc2c(NN=Cc3ccccc3F)ccnc2c1 [TCMDC-142018] | 101.1%
13 | Cc1cc(NC(=O)CCN2CCN(c3cccc(Cl)c3Cl)CC2)ccc1N1CCN(C(C)C)CC1 [TCMDC-136695] | 39.36%
14 | Nc1ccncc1C(=O)NCCCCN1CCN(c2nsc3ccccc23)CC1 [TCMDC-137310] | 70.91%
15 | CC(=O)Nc1ccc(OCCN(Cc2ccccc2C(F)(F)F)c2ccc(C#N)c(C(F)(F)F)c2)cc1 [TCMDC-132802] | 0.1764%
16 | CC(C)c1ccc(CN2CCC(CNC(=O)c3cc(-c4ccc(N(C)C)cc4)cs3)C2)cc1 (centres unmarked) [TCMDC-134440] | 77.06%
17 | O=c1[nH]ccc2nc(N[C@@H]3CCNC3)nc(Nc3cc(Cl)cc(Cl)c3)c12 [TCMDC-135052] | 102.4%
18 | NS(=O)(=O)c1ccc(CNC(=O)c2cnc3c(O)cccc3c2Nc2cccc(NC(=O)c3ccc(Cl)c(Cl)c3)c2)cc1.O=C(O)C(F)(F)F [TCMDC-139608] | 34.02%
19 | COc1ccc(C2CC(=O)C3=C(C2)NC(C)=C(C(=O)OC(C)C)C3c2cccc(O)c2)cc1OC (stereo not drawn) [TCMDC-125636] | 49.05%
20 | CCN(CC)CCNc1cc(C)nc(/N=C(\N)Nc2ccc(Cl)cc2)n1 [TCMDC-137477] | 81.2%
21 | Cc1cc(-c2cc(Cl)ccc2Cl)no1 [TCMDC-131691] | -15.9%
22 | COc1cc2nc(Nc3ccc4c(ccn4Cc4ccccc4)c3)nc(Nc3ccc4c(ccn4Cc4ccccc4)c3)c2cc1OC [TCMDC-138237] | 94.63%

Row | Structure (SMILES) | % Inhibition
23 | Cc1cccc(CNc2nc(C)cc(NCCC(=O)NCc3cccc(F)c3)n2)c1 [TCMDC-134882] | 28.72%
24 | COc1ccc2nccc([C@@H](O)CN3CCC(NCc4cc5cc(C)ccc5s4)CC3)c2c1 [TCMDC-140682] | 12.73%
25 | CC1CN(c2ccc(NC(=O)c3cccs3)cc2)CCN1Cc1cccc(F)c1 (centres unmarked) [TCMDC-135008] | -22.55%
26 | Oc1ccc(CN2CCN(CCOC(c3ccccc3)c3ccc(Cl)cc3)CC2)cc1Cl (stereo not drawn) [TCMDC-135689] | 3.239%
27 | CCN(CC)CCN(Cc1ccc(-c2ccc(C(F)(F)F)cc2)cc1)C(=O)c1ccc(-c2ccc(NC(=O)OC)cc2C)cc1 [TCMDC-141558] | 93.92%
28 | CC(C#N)Cc1ccc(-c2cnc(N)c3cc(-c4ccnc(N)n4)ccc23)cc1 (centres unmarked) [TCMDC-134547] | 15.83%
29 | CC(C)c1ccc(CN2CCC(CNC(=O)c3cc(-c4cccc(C(F)(F)F)c4)cs3)C2)cc1 (centres unmarked) [TCMDC-134435] | 101.9%
30 | CCN(CC)CCN(CCCc1ccc(-c2ccc(C(F)(F)F)cc2)cc1)C(=O)Cn1c(CCc2cccc(F)c2F)nc(=O)c2c1CCC2 [TCMDC-140984] | 42.45%
31 | COc1ccc(-c2nnc(Sc3ccc(C#N)c([N+](=O)[O-])c3)n2CCC(C)C)cc1 [TCMDC-135601] | 7.84%
32 | O=C(/C=C/c1ccc(Cl)c(Cl)c1)NCCCCCCN1CCN(C(=O)Nc2ccc(C(F)(F)F)cc2)CC1 [TCMDC-135824] | -51.85%
33 | COc1ccc2nc(-c3cc(-c4ccc(NC(=O)CN5CCOCC5)cc4)cnc3N)[nH]c2c1 [TCMDC-135373] | 7.84%
34 | O=C(Nc1ccccc1N1CCOCC1)c1ncoc1-c1ccccc1C(F)(F)F [TCMDC-123538] | -21.73%
35 | Nc1nc(N)c2cc(S(=O)(=O)c3ccc4ccccc4c3)ccc2n1 [TCMDC-137192] | 3.776%
36 | Cc1ccc(C(=O)Nc2cc(C(F)(F)F)cc(C(F)(F)F)c2)cc1[N+](=O)[O-] [TCMDC-125645] | -10.1%
37 | Cc1ccc(NC(=O)Nc2ccccc2)cc1-c1ccc(C(=O)Nc2ccncc2)cc1 [TCMDC-133701] | -4.063%
38 | COc1ccc2nccc([C@@H](O)CN3CCC(NC(=O)C(=O)c4c[nH]c5c(C)cccc45)CC3)c2c1 [TCMDC-141107] | -28.63%
39 | N=C(N)c1ccc2nc(SCc3ccccc3)[nH]c2c1 [TCMDC-131872] | 24.07%
40 | CC(C)(C)C1CCc2nc(N)nc(N)c2C1 (centres unmarked) [TCMDC-137954] | 82.06%
41 | Cc1c(-c2cccc(C(C)(C)NC3CCN(Cc4ccccc4)CC3)c2)cnc(N)c1C [TCMDC-138300] | 70.88%
42 | N#Cc1ccc2[nH]cc(C(=O)CCCCCN(Cc3ccccc3)Cc3ccccc3)c2c1 [TCMDC-131257] | 33.92%
43 | O=C(/C=C/c1ccc(Cl)c(Cl)c1)NCCCCCN1CCCN(C(=O)Nc2ccc(Cl)c(Cl)c2)CC1 [TCMDC-135759] | -47.93%
44 | C=CCn1c(Sc2ccc(C#N)c([N+](=O)[O-])c2)nnc1-c1cccc(Cl)c1 [TCMDC-135595] | 80.55%

Row | Structure (SMILES) | % Inhibition
45 | COc1cc(CN2CCN(c3ccnc(N(C)C4CCN(C)CC4)n3)CC2)cc(Cl)c1O [TCMDC-125096] | -14.35%
46 | COCCSc1nc2scc(C)c2c(=O)n1Cc1cccc(OC)c1 [TCMDC-134420] | 25.73%
47 | FC(F)(F)c1cccc(N2CCC(CN3CCC(c4c[nH]c5ccccc45)CC3)CC2)n1 [TCMDC-134280] | 19.45%
48 | O=C(NCc1ccc(C(=O)NCc2cccc3ccccc23)cc1)c1ccc(O)c(-c2ccc(Cl)c(Cl)c2)c1 [TCMDC-140878] | 23.84%
49 | CC(C)(CNC(=O)[C@H]1CCCCN1)c1nc(-c2ccc(Cl)c(O)c2)c(-c2ccncc2)[nH]1 [TCMDC-141070] | -44.74%
50 | CC[C@H](C)[C@@H](C(=O)N1CCOCC1)N1CC[C@H](NS(=O)(=O)CC(C)(C)c2ccc(Cl)cc2)C1=O [TCMDC-138910] | -4.326%
51 | COc1ccc(NC(=O)c2cc(-c3ccc(NC(C)=O)cc3)cnc2N)cc1 [TCMDC-135658] | 32%
52 | CCCCCCn1c(Sc2ccc(C#N)c([N+](=O)[O-])c2)nnc1-c1cc(OC)cc(OC)c1 [TCMDC-135589] | 37.66%
53 | Cc1cc(NC(=O)NCCN2CCC(NC(=O)c3ccc(Cl)cc3)CC2)c2ccccc2n1 [TCMDC-136171] | -56.82%
54 | Cc1cc([N+](=O)[O-])ccc1N1CCN(CCCCNC(=O)c2ccc(NC(=O)c3ccc(Cl)cc3)cc2)CC1 [TCMDC-138261] | 16.06%
55 | Cc1ccc(Nc2c3ccccc3nc3ccc(C)cc23)cc1 [TCMDC-124153] | -51.64%
56 | Clc1ccc(CNc2ccnc(NCc3ccc4c(c3)OCCCO4)n2)c(Cl)c1 [TCMDC-135116] | 30.31%
57 | CCN(CC)CCNc1ccnc2[nH]c3ccc(C)cc3c12 [TCMDC-131833] | -0.1276%
58 | Cc1cnc(NCC2CCCCC2)nc1N[C@@H](CC(C)C)C(=O)Nc1ccccc1 [TCMDC-134751] | -31.13%
59 | c1cc(-c2ccc(CN3CCCC3)cc2)cc(-c2nc3ccccc3[nH]2)c1 [TCMDC-133794] | 34.22%
60 | O=C(/C=C/c1ccc(Cl)c(Cl)c1)NCCCCCN1CCC(c2[nH]nc(-c3ccccc3)c2Br)CC1 [TCMDC-139448] | -19.71%
61 | CC1(C)CN(CCC2CCC(NC(=O)/C=C/c3ccc(F)cc3F)CC2)Cc2ccc(C#N)cc21 (stereo not drawn) [TCMDC-139504] | 4.044%
62 | Cc1ccc2[nH]c(-c3ccc(C(=O)NCc4ccc(Cl)c(Cl)c4)cc3)nc2c1C [TCMDC-140450] | 11.51%
63 | CN(C)CCCN1CCN(Cc2ccc(-c3ccc(-c4nc5ccccc5[nH]4)s3)cc2)CC1 [TCMDC-136769] | 73.2%
64 | CC(C)/C(=C(/F)CN1C(=O)C(NC(=O)c2cc3ccccc3[nH]2)C(=O)N(c2ccccc2)c2ccccc21)c1ccccc1 (stereo not drawn) [TCMDC-131897] | 34.22%
65 | CCN1CCc2c1cc(C(=O)N[C@@H](Cc1ccccc1)[C@H](O)CNC(C)(C)c1cccc(C(F)(F)F)c1)cc2N1CCCCS1(=O)=O [TCMDC-135451] | 62.24%

Source: article PMC4552634, “A New Set of Chemical Starting Points with Plasmodium falciparum Transmission-Blocking Potential for Antimalarial Drug Discovery” (PLoS ONE, 2015)
